Compounds without any hit were thinned out: in the full panel of roughly 83,000, 20% have a hit.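 Testing used 96-well plates and a 48-hour single-concentration exposure. Example: -40 means 40% of the starting cells died.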 A number with no mark means an inactive call. The source made the active and inactive calls. Rule for the calls: active = growth percent below 10; inactive = the rest.
Legend:
Assay in all cases: NCI-60 one-dose screen, 48 h (100 = growth as untreated, 0 = no growth, -100 = all killed)
Details in all cases: 10 µM unless noted
MOLT-4 leukemia = tested on: MOLT-4 leukemia
SR leukemia = tested on: SR leukemia
RPMI-8226 leukemia = tested on: RPMI-8226 leukemia
OVCAR-8 ovarian = tested on: OVCAR-8 ovarian
OVCAR-5 ovarian = tested on: OVCAR-5 ovarian
OVCAR-4 ovarian = tested on: OVCAR-4 ovarian
SK-OV-3 ovarian = tested on: SK-OV-3 ovarian
IGROV1 ovarian = tested on: IGROV1 ovarian
OVCAR-3 ovarian = tested on: OVCAR-3 ovarian
HS 578T breast = tested on: HS 578T breast
NCI/ADR-RES ovarian = tested on: NCI/ADR-RES ovarian
T-47D breast = tested on: T-47D breast
BT-549 breast = tested on: BT-549 breast
MDA-MB-435 melanoma = tested on: MDA-MB-435 melanoma
SW-620 colon = tested on: SW-620 colon
MCF7 breast = tested on: MCF7 breast
HCT-116 colon = tested on: HCT-116 colon
HCC-2998 colon = tested on: HCC-2998 colon
KM12 colon = tested on: KM12 colon

Row | Compound | growth (MOLT-4 leukemia) | growth (SR leukemia) | growth (RPMI-8226 leukemia) | growth (OVCAR-8 ovarian) | growth (OVCAR-5 ovarian) [%] | growth (OVCAR-4 ovarian) | growth (SK-OV-3 ovarian) | growth (IGROV1 ovarian) | growth (OVCAR-3 ovarian) | growth (HS 578T breast) | growth (NCI/ADR-RES ovarian) | growth (T-47D breast) | growth (BT-549 breast) | growth (MDA-MB-435 melanoma) | growth (SW-620 colon) | growth (MCF7 breast) | growth (HCT-116 colon) | growth (HCC-2998 colon) | growth (KM12 colon)
1 | Nc1c(F)cc(-c2nc3cc(F)ccc3[se]2)cc1F | 78.7% | 20.6% | 48.8% | 95.5% | 31.1 | 48.9% | 61.4% | 19.5% | 71.3% | 94.7% | 94.6% | 5.78% (active) | 78.9% | 106% | 95.2% | 2.27% (active) | 37.1% | -44.5% (active) | 42.5%
2 | Clc1cccc(Cl)c1Cl | 104% | 92.7% | 110% | 112% | 97.8 | 106% | 104% | 104% | 94.2% | 102% | 105% | 85.8% | 102% | 105% | 105% | 93.5% | 98.9% |  | 100%
3 | CC[C@H](C)[C@@H]([C@@H](CC(=O)N1CCC[C@H]1[C@H](OC)[C@@H](C)C(=O)N[C@H](C)[C@@H](O)c1ccccc1)OC)N(C)C(=O)[C@@H](NC(=O)[C@@H](NC)C(C)C)C(C)C | 18.3% | 13.8% | 26.5% | 21% | 60.9 | 36.2% | 14.1% | 18.1% | -13.9% (active) | 28.9% | -2.45% (active) | 87.3% | 6.48% (active) | 2.42% (active) | 32.8% | 15.3% | 7.3% (active) | 9.29% (active) | 15.3%
4 | CO[C@H]1CC[C@@]2(C)C(=CC[C@@H]3[C@@H]2CC[C@]2(C)C(=O)C(=O)C[C@@H]32)C1 | 115% | 107% | 88.9% | 93.3% | 103 | 113% | 103% | 120% | 105% | 92.6% | 104% | 97.1% | 106% | 112% | 100% | 102% | 97% | 109% | 111%
5 | COc1ccc2c(c1)c(-c1nc(-c3cn(C)c4ncccc34)cs1)cn2CCN1CCOCC1 | 33.5% | 39.1% | 13.3% | 29.2% | 78.2 | 42% | 85.1% | 28.7% | 47.9% | 31.4% | 30.6% | 20% | 54.7% | 72.9% | 55.8% | 13.5% | 34.4% | 95.6% | 22.7%
6 | CC[C@H](NC(=O)[C@H]1CCCCN1C)C(=O)N(C)[C@H](C[C@@H](OC(C)=O)c1nc(C(=O)N[C@@H](Cc2ccccc2)C[C@H](C)C(=O)O)cs1)C(C)C | 10.2% | 6.46% (active) | 15.5% | 9.15% (active) | 37.5 | 43.5% | 25.8% | 25.3% | -6.57% (active) | 11.4% | 9.47% (active) | 51.3% | -15.6% (active) | -36.5% (active) | 22.4% | 16.9% | 0.18% (active) | 8.05% (active) | 7.87% (active)
7 | O=C(CC1(O)C(=O)N(Cc2ccccc2)c2ccccc21)c1ccc(C(=O)NCC2CCC3(CC2)OOC2(CCCCC2)OO3)cc1 (stereo not drawn) | -49.9% (active) | -49.3% (active) | -26.7% (active) | -14.8% (active) | 21 | -36.6% (active) | 54.3% | -41.8% (active) | -82.4% (active) | -6.26% (active) | -47.1% (active) | -39.1% (active) | -31.1% (active) | -86.5% (active) | 6.2% (active) | 9.78% (active) | 15.5% | 73.4% | -73.9% (active)
8 | CN(C)CCCOc1ccc2c(c1)c(C(=O)C(=O)NCCO)cn2Cc1ccccc1 | 111% | 115% | 106% | 98.1% | 108 | 105% | 110% | 99.6% | 108% | 99.6% | 108% | 95.2% | 98.4% | 103% | 105% | 91.5% | 98.7% | 115% | 104%
9 | OCc1ccc2c(c1)OCO2 | 91.9% | 95.5% | 102% | 95.7% | 97 | 101% | 95.6% | 106% | 107% | 97.1% | 105% | 86.4% | 106% | 102% | 102% | 93% | 101% | 102% | 103%
10 | CCOP(=O)(Cc1ccc(C#N)cc1)OCC | 94.8% | 89% | 103% | 94.3% | 106 | 104% | 102% | 118% | 110% | 105% | 108% | 101% | 109% | 114% | 99.9% | 88.6% | 84.5% | 110% | 107%
11 | Cc1ccc(C(=O)NCCCOc2ccc(N)cc2Cl)cc1S(=O)(=O)F | 79.7% | 87.9% | 85.6% | 101% | 102 | 97.5% | 82.1% | 95.5% | 98.8% | 98% | 103% | 81.9% | 98% | 90.9% | 104% | 103% | 98.9% | 106% | 90.8%
12 | COc1ccc(S(=O)(=O)Nc2c(/C=C\c3cc(OC)c(OC)c(OC)c3)ccc(OC)c2O)cc1OC | 16.8% | 15.9% | 25.4% | 20.3% | 33.7 | 43% | 9.89% (active) | 23.9% | -20.9% (active) | 16.3% | 2.42% (active) | 100% | 20.7% | -52% (active) | 22.6% | 15.7% | 12.6% | 22.6% | 4.9% (active)
13 | CC(C)OC(=O)[C@H](C)NP(=O)(Oc1ccccc1)C1CCCN(O)C1=O (stereo partly drawn) | 93.7% | 89.6% | 101% | 106% | 91.7 | 107% | 122% | 90.6% | 99.4% | 92% | 98.4% | 94.5% | 95% | 96.1% | 93.1% | 94.5% | 89.6% | 97.2% | 94.5%
14 | O=C([O][Hg][CH2]C1OCCOC1[CH2][Hg][O]C(=O)c1ccccc1)c1ccccc1 (stereo not drawn) | -8.85% (active) | 2.54% (active) | 12.3% | 90% | 112 | -89.2% (active) | 122% | 46.3% | -98.2% (active) | 113% | 28.7% | -64.1% (active) | 75.5% | 93.6% | -82.4% (active) | -31.7% (active) | -95.2% (active) | 108% | 107%
15 | Cn1cccc1C1CC(=O)N(CCC[Se]C#N)C1=O (stereo not drawn) | 3.58% (active) | 21.2% | 64.4% | -51.5% (active) | 20.4 | 31.2% | -15.7% (active) | -44.1% (active) | -45.5% (active) | -8.66% (active) | -0.356% (active) | 71.7% | -93.5% (active) | -6.27% (active) | 56.7% | 9.04% (active) | 2.78% (active) | 83.1% | 12.3%
16 | Cc1ccc(C(Cc2ccccc2)NCCO)cc1 (stereo not drawn) | 88.2% | 105% | 92% | 103% | 55.4 | 94.7% | 75.8% | 103% | 100% | 97.8% | 100% | 67.7% | 69.3% | 99.1% | 104% | 93.4% | 90% | 99.9% | 90%

Source: PubChem BioAssay (NCI)
